Experimental data reported in PubChem BioAssay (EPA / NIEHS).
Values joined by “and” are separate entries in the source; they are usually repeats but may differ in a detail not shown here. Identical values can stand only once. Where a structure was tested more than once in an assay, its records may differ in their call. Active and inactive are the calls of the source. The calls were made as follows: active = hit-call score of the fitted dose curve at least 0.9, where 1 is the maximum; inactive = score below 0.9.

Tests used:
[1] = read-out: Interleukin-8 (IL8), CXCL8 (gene 3576); assay: BSK_KF3CT_IL8: BioMAP Diversity Plus: KF3CT Assay for Interleukin-8 (IL8) Biomarker Activity (AID 2284254); conditions: primary human keratinocytes with fibroblasts
How it was run: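 Human keratinocyte/foreskin fibroblast co-culture dosed 24 h; IL-8 measured by ELISA relative to DMSO. Parallel cultures stained with SRB for total protein to flag cytotoxicity.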

[2] = read-out: Macrophage Inflammatory Protein-1 Alpha (MIP1a), CCL3 (gene 6348); assay: BSK_IMphg_MIP1a: BioMAP Diversity Plus: IMphg Assay for Macrophage Inflammatory Protein-1 Alpha (MIP1a) Biomarker Activity (AID 2284255); conditions: primary human endothelial cells with macrophages
How it was run: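 Co-culture of human venular endothelial cells and macrophages exposed to compounds for 24 h; MIP-1a measured by ELISA relative to DMSO. Cytotoxicity assessed in parallel cultures by sulforhodamine B total-protein staining at 560 nm.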

[3] = read-out: Plasminogen activator inhibitor-1 (PAI1), SERPINE1 (gene 5054); assay: BSK_MyoF_PAI1: BioMAP Diversity Plus: MyoF Assay for Plasminogen activator inhibitor-1 (PAI1) Biomarker Activity (AID 2284256); conditions: primary human lung fibroblasts
How it was run: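 Primary human lung fibroblasts treated with chemical for 24 h; PAI-1 levels quantified by ELISA relative to DMSO. Cytotoxicity was assessed in parallel cultures by SRB total-protein staining (0.1% SRB after 10% TCA fixation, 560 nm).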

CD69, CD69 (gene 969) = assay: BSK_IMphg_CD69: BioMAP Diversity Plus: IMphg Assay for CD69 Biomarker Activity (AID 2284257); conditions: primary human endothelial cells with macrophages
How it was run: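 Human venular endothelial cells co-cultured with macrophages; CD69 quantified by ELISA 24 h after compound addition. Activity fitted in the positive direction relative to DMSO baseline; cytotoxicity tracked in parallel cultures via SRB total-protein staining.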

[4] = read-out: Eotaxin 3, CCL26 (gene 10344); assay: BSK_BF4T_Eotaxin3: BioMAP Diversity Plus: BF4T Assay for Eotaxin 3 Biomarker Activity (AID 2284258); conditions: primary human bronchial epithelial cells with fibroblasts
How it was run: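 Co-culture of human bronchial epithelial cells and dermal fibroblasts, exposed to chemicals for 24 h versus DMSO. Eotaxin-3 quantified by ELISA; cytotoxicity checked in parallel cultures by sulforhodamine B total-protein staining.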

[5] = read-out: Monocyte Chemoattractant Protein-1 (MCP1), CCL2 (gene 6347); assay: BSK_BF4T_MCP1: BioMAP Diversity Plus: BF4T Assay for Monocyte Chemoattractant Protein-1 (MCP1) Biomarker Activity (AID 2284259); conditions: primary human bronchial epithelial cells with fibroblasts
How it was run: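 Co-culture of bronchial epithelial cells and dermal fibroblasts dosed with chemical; MCP-1 measured by ELISA 24 h later. Activity fitted in positive direction versus DMSO; cytotoxicity checked by SRB staining in parallel cultures.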

[6] = read-out: Interleukin-8 (IL8), CXCL8 (gene 3576); assay: BSK_MyoF_IL8: BioMAP Diversity Plus: MyoF Assay for Interleukin-8 (IL8) Biomarker Activity (AID 2284261); conditions: primary human lung fibroblasts
How it was run: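 Human lung fibroblast (MyoF system) cultures dosed for 24 h, then IL-8 measured by ELISA. Response taken relative to DMSO; parallel SRB total-protein staining for cytotoxicity.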

CD90, THY1 (gene 7070) = assay: BSK_BF4T_CD90: BioMAP Diversity Plus: BF4T Assay for CD90 Biomarker Activity (AID 2284262); conditions: primary human bronchial epithelial cells with fibroblasts
How it was run: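 Co-culture of human bronchial epithelial cells and dermal fibroblasts, 24 h compound exposure. Cell-surface CD90 measured by ELISA relative to DMSO; parallel SRB total-protein staining for cytotoxicity.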

[7] = read-out: Interleukin-8 (IL8), CXCL8 (gene 3576); assay: BSK_BF4T_IL8: BioMAP Diversity Plus: BF4T Assay for Interleukin-8 (IL8) Biomarker Activity (AID 2284263); conditions: primary human bronchial epithelial cells with fibroblasts
How it was run: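 Human bronchial epithelial cells with dermal fibroblasts co-culture; IL-8 measured by ELISA 24 hours after dosing, fitted vs DMSO. Cytotoxicity tracked in parallel cultures by SRB total-protein staining.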

[8] = read-out: Interleukin-1 alpha (IL1a), IL1A (gene 3552); assay: BSK_BF4T_IL1a: BioMAP Diversity Plus: BF4T Assay for Interleukin-1 alpha (IL1a) Biomarker Activity (AID 2284264); conditions: primary human bronchial epithelial cells with fibroblasts
How it was run: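 Human bronchial epithelial cells co-cultured with dermal fibroblasts, dosed and read at 24 h. Secreted/surface IL-1α quantified by ELISA; gain-of-signal fitted relative to DMSO baseline. Parallel SRB total-protein staining tracked cytotoxicity.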

Decorin, DCN (gene 1634) = assay: BSK_MyoF_Decorin: BioMAP Diversity Plus: MyoF Assay for Decorin Biomarker Activity (AID 2284265); conditions: primary human lung fibroblasts
How it was run: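 Human lung fibroblast cultures were dosed for 24 h, and decorin was then measured by ELISA. Parallel cultures were stained with sulforhodamine B for total protein as a cytotoxicity check. Gain of signal was fitted relative to DMSO.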

KRT18 (gene 3875) = assay: BSK_BF4T_Keratin818: BioMAP Diversity Plus: BF4T Assay for Keratin 818 Biomarker Activity (AID 2284266); conditions: primary human bronchial epithelial cells with fibroblasts
How it was run: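 Co-culture of human bronchial epithelial cells and dermal fibroblasts, chemical exposure 24 h. Keratin 8/18 measured by ELISA; positive-direction fit vs DMSO. SRB total protein run in parallel cultures for cytotoxicity.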

[9] = BSK_MyoF_SRB: Viability Assessment in the BioMAP Diversity Plus: MyoF Assay (AID 2284267); conditions: primary human lung fibroblasts;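 also: total protein by SRB absorbance in parallel cultures as cytotoxicity measure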
How it was run: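 Human lung fibroblasts dosed with chemical and assessed 24 h later for overt cytotoxicity in parallel cultures. Total protein quantified by sulforhodamine B staining (0.1% SRB after 10% TCA fixation), read at 560 nm, analysed in positive direction versus DMSO baseline.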

[10] = read-out: Matrix Metallopeptidase 1 (MMP1), MMP1 (gene 4312); assay: BSK_MyoF_MMP1: BioMAP Diversity Plus: MyoF Assay for Matrix Metallopeptidase 1 (MMP1) Biomarker Activity (AID 2284268); conditions: primary human lung fibroblasts
How it was run: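 Human lung fibroblast primary cells; MMP1 measured by ELISA 24 h after dosing, fitted in the positive direction relative to DMSO. Parallel SRB staining (0.1%, after 10% TCA fixation, 560 nm) assesses overt cytotoxicity.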

[11] = read-out: TIMP metallopeptidase inhibitor 1 (TIMP1), TIMP1 (gene 7076); assay: BSK_MyoF_TIMP1: BioMAP Diversity Plus: MyoF Assay for TIMP metallopeptidase inhibitor 1 (TIMP1) Biomarker Activity (AID 2284269); conditions: primary human lung fibroblasts
How it was run: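 ELISA quantified TIMP-1 levels after 24 h dosing of primary human lung fibroblasts, with DMSO as baseline. Parallel SRB total protein staining (0.1% SRB after TCA fixation, 560 nm) flagged overt cytotoxicity.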

[12] = read-out: Matrix Metallopeptidase 1 (MMP1), MMP1 (gene 4312); assay: BSK_BF4T_MMP1: BioMAP Diversity Plus: BF4T Assay for Matrix Metallopeptidase 1 (MMP1) Biomarker Activity (AID 2284270); conditions: primary human bronchial epithelial cells with fibroblasts
How it was run: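 Co-culture of human bronchial epithelial cells and dermal fibroblasts; MMP-1 levels measured by ELISA 24 hours after chemical dosing, relative to DMSO. Cytotoxicity checked in parallel cultures by SRB total-protein staining.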

[13] = read-out: Matrix Metallopeptidase 3 (MMP3), MMP3 (gene 4314); assay: BSK_BF4T_MMP3: BioMAP Diversity Plus: BF4T Assay for Matrix Metallopeptidase 3 (MMP3) Biomarker Activity (AID 2284271); conditions: primary human bronchial epithelial cells with fibroblasts
How it was run: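 Co-culture of human bronchial epithelial cells and dermal fibroblasts dosed 24 h; MMP-3 measured by ELISA, positive-direction fit versus DMSO. Cytotoxicity tracked by SRB total-protein staining (560 nm) in parallel cultures.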

[14] = read-out: Tissue plasminogen activator (tPA), PLAT (gene 5327); assay: BSK_BF4T_tPA: BioMAP Diversity Plus: BF4T Assay for Tissue plasminogen activator (tPA) Biomarker Activity (AID 2284272); conditions: primary human bronchial epithelial cells with fibroblasts
How it was run: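 tPA level quantified by ELISA at 24 h post-treatment in bronchial epithelial/dermal fibroblast co-cultures, gain of signal scored against DMSO baseline. Parallel cultures stained with 0.1% SRB (560 nm) to flag overt cytotoxicity.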

[15] = read-out: Plasminogen Activator Inhibitor-1 (PAI1), SERPINE1 (gene 5054); assay: BSK_BF4T_PAI1: BioMAP Diversity Plus: BF4T Assay for Plasminogen Activator Inhibitor-1 (PAI1) Biomarker Activity (AID 2284273); conditions: primary human bronchial epithelial cells with fibroblasts
How it was run: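 Co-culture of human bronchial epithelial cells and dermal fibroblasts exposed to compound for 24 h. PAI-1 measured by ELISA; activity fitted in positive direction versus DMSO. Parallel SRB staining assessed overt cytotoxicity.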

[16] = read-out: Intercellular Adhesion Molecule 1 (ICAM1), ICAM1 (gene 3383); assay: BSK_BF4T_ICAM1: BioMAP Diversity Plus: BF4T Assay for Intercellular Adhesion Molecule 1 (ICAM1) Biomarker Activity (AID 2284260); conditions: primary human bronchial epithelial cells with fibroblasts
How it was run: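 Co-culture of human bronchial epithelial cells and dermal fibroblasts exposed 24 h to chemical; cell-surface ICAM-1 quantified by ELISA. Parallel SRB total-protein staining assessed cytotoxicity; activity fitted relative to DMSO.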

Measured: AC50

C=CC(=O)OCC(F)(F)C(F)(F)C(F)(F)C(F)(F)COC(=O)C=C
inactive: [2] | CD90, THY1 (gene 7070) | [7] | KRT18 (gene 3875) | [10] | [12] | [15]
active: [1] 17.3 µM and 18.9 µM | [3] 15.4 µM and 16.7 µM | CD69, CD69 (gene 969) 30 µM | [4] 21.9 µM and 30 µM | [5] 11.2 µM and 15.5 µM | [6] 19.5 µM and 13.8 µM | [7] 30 µM | [8] 30 µM and 46.8 µM | Decorin, DCN (gene 1634) 15.7 µM and 17 µM | [9] 17.1 µM and 18.2 µM | [11] 14.1 µM and 18.7 µM | [13] 55.4 µM and 6.99 µM | [14] 8.21 µM and 9.07 µM

O=C(O)C(F)(F)C(F)(F)C(F)(F)C(F)(F)C(F)(F)C(F)(F)C(F)(F)C(F)(F)C(F)(F)C(F)F
inactive: [1] | [2] | [3] | CD69, CD69 (gene 969) | [4] | [6] | [7] | Decorin, DCN (gene 1634) | [10] | [11] | [12]
active: [3] 23.6 µM | CD69, CD69 (gene 969) 30 µM | [4] 5.95 µM | [5] 13.3 µM and 3.36 µM | [16] 25.6 µM and 17.8 µM | CD90, THY1 (gene 7070) 17.3 µM and 1.67 µM | [8] 38.8 µM and 20.5 µM | KRT18 (gene 3875) 22.7 µM and 30 µM | [9] 21.3 µM and 21.9 µM | [11] 50.9 µM | [12] 49.7 µM | [14] 9.23 µM and 5.95 µM
